Assay outcomes (PubChem)
The list is not random: actives were taken first. Their share in the collection is about 3.1%.
Rtt109 Vps75: inhibitors of Candida albicans Rtt109/Vps75 histone acetyltransferase. 330,000 compounds, 0.16% hits. Q5AAJ8. purified Rtt109/Vps75, ThioGlo CoA-SH fluorescence, 4 h. inhibition, % at 34.9 µM;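 active = inhibition of at least 50% in every replicate; inconclusive = best replicate reaches 50% inhibition but some replicates fall short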
Target sequence (Q5AAJ8 whole entry, looked up): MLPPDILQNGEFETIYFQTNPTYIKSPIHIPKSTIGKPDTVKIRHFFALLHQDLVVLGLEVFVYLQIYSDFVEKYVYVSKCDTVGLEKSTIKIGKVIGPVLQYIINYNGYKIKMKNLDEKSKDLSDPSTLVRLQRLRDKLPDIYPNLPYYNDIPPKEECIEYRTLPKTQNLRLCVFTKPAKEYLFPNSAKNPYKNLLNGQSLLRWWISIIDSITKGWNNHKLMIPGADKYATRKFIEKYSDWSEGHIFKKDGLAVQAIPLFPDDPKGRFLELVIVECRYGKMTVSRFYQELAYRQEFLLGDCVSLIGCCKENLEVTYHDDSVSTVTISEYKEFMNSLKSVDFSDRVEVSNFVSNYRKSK
esBAF inh: blocks esBAF chromatin remodeling in mouse ES cells | reporter increase, % at 12.5 µM | 350,000 compounds, 2% hits | Bmi1-luciferase knock-in reporter, 24 h; 100% = twice the neutral-well signal; in the data active = activation above about 40%; inconclusive = no clear call, values can overlap the other calls;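 also: 0% = median of the plate's neutral control wells and 100% = double that signal; a rise in the Bmi1 reporter signal indicates esBAF inhibition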
Wnt act: Wnt/beta-catenin pathway activation; Wnt/beta-catenin reporter cell assay, activator, plate reader; activation, % at 9.35 µM; 300,000 compounds, 1.2% hits; in the data active = activation above about 30%, passing the limit was not always enough; inconclusive = no clear call, values can overlap the other calls;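 also: 0% = neutral control wells and 100% = positive control wells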
Statin myotox sup: suppression of simvastatin myotoxicity. AID 602340. C2C12 myotubes + simvastatin, ATP luminescence, 48 h; scaled: DMSO 0, geranylgeraniol control 100. rescue of ATP level, % at 7.49 µM. 330,000 compounds, 0.78% hits;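 active = mean ATP rescue above about 67%, or every replicate alone reaching that limit, limit read from the data, passing the limit was not always enough; inconclusive = no clear call, values can overlap the other calls; inactive = mean under the limit and some replicate under it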;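 also: myotubes were challenged with 10 µM simvastatin during compound exposure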
MITF act: increases MITF-driven TRPM1 promoter luciferase signal; SK-MEL-5 TRPM1-promoter luciferase, 24 h; % of positive control, neutral wells = 0; 300,000 compounds, 0.75% hits; activation, % at 12.5 µM; AID 588334;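 active = mean activation of at least 80% with every replicate also reaching 80%; inconclusive = mean reaches 80% but some replicate falls short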;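 also: 0% = neutral control wells and 100% = parthenolide positive control wells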
An asterisk follows results filed as active; ? = inconclusive; . = not tested or not shown.

SMILES | Rtt109 Vps75 | esBAF inh | Wnt act | Statin myotox sup | MITF act
O=C(Nc1nc2ccccc2s1)Nc1ccc(F)cc1F | 2.5 | 22.3 | 37.9* | 19.4 | .
C(=N\Nc1nc2ccccc2s1)/c1ccc2c(c1)OCO2 | -5.3 | . | 14.0 | . | 24.4
COc1ccc(C(=O)NCc2ccc(-c3nc4ccccc4s3)cc2)cc1 | -9.4 | 69.5* | . | -0.4 | 73.6
O=C(C[C@@H]1CC[C@H]2[C@@H](COC[C@@H](O)CN2CCc2ccccc2)O1)NCc1ccc(F)cc1 | . | 2.5 | . | 15.6 | .
CCCCN(CC)CCNC(=O)c1cc2c(=O)n(CC)c3ccccc3c2s1 | -11.4 | -9.9 | 3.4 | 7.2 | 9.5
O=C(Nc1nccs1)c1ccc(-c2cccc([N+](=O)[O-])c2)o1 | 0.8 | 67.3* | 59.9* | -32.9 | 58.9
O=C(CSc1ccccc1F)Nc1ccc2c(c1)OCO2 | -1.2 | 30.3 | 5.2 | -1.3 | 98.7*
C[C@H](CO)N1C[C@H](C)[C@@H](CN(C)C(=O)Nc2ccc(F)cc2)Oc2ccc(NC(=O)C3CC3)cc2C1=O | . | 6.4 | . | 32.4 | .
CCOC(=O)C1CCN(C(=O)c2cc(COc3ccc(OC)c4ccccc34)on2)CC1 | 18.7 | 57.0* | 39.7* | 1.3 | 9.5
C[C@@H]1CCCCO[C@@H](CN(C)Cc2ccc(C(F)(F)F)cc2)[C@H](C)CN([C@@H](C)CO)C(=O)c2cc(NS(=O)(=O)c3cccs3)ccc2O1 | . | 8.8 | . | 72.3* | .
C[C@@H]1CN([C@H](C)CO)C(=O)c2cccc(NC(=O)Nc3ccccc3)c2O[C@H]1CN(C)Cc1ccc(C(F)(F)F)cc1 | . | -1.3 | . | 38.8 | .
Cc1cc(N2CCOCC2)nc2ccc(Cl)cc12 | . | 56.9* | 20.8 | -10.7 | ?
CO[C@H]1CN(C)C(=O)c2cc(NC(=O)c3ccc4c(c3)OCO4)ccc2OC[C@H](C)NC[C@H]1C | . | -1.1 | . | 6.4 | .
O=C(Nc1ccc2c(c1)OCO2)N[C@H]1CC[C@@H](CC(=O)N2CCN(c3ccccc3)CC2)O[C@@H]1CO | . | -0.9 | . | 34.8 | .
C[C@H](CO)N1C[C@H](C)[C@@H](CN(C)C(=O)Nc2ccc3c(c2)OCO3)Oc2cc(C3=CCCC3)ccc2S1(=O)=O | . | 6.1 | . | -100.4 | .
Cc1cc2oc(=O)cc(CN3CCC(C)CC3)c2cc1C | -0.5 | 41.4* | 5.0 | -6.7 | 67.6
Cc1ccc(C)c(NC(=S)c2ccccn2)c1 | -7.0 | 46.4* | 36.3* | -28.0 | 12.8
CCCN(C)C[C@H]1OCCCC[C@@H](C)Oc2ccc(NC(=O)c3ccncc3)cc2C(=O)N([C@@H](C)CO)C[C@H]1C | . | -7.9 | . | -11.8 | .
Cc1noc(C)c1NC(=O)N(C)C[C@H]1OCCCC[C@H](C)Oc2ccc(NC(=O)CCC(F)(F)F)cc2C(=O)N([C@@H](C)CO)C[C@@H]1C | . | -2.6 | . | . | .
O=C(NCC[C@H]1CC[C@H](NS(=O)(=O)c2cccc(F)c2)[C@@H](CO)O1)C1CCOCC1 | . | -1.3 | . | 6.1 | .
CO[C@@H]1CN(C)C(=O)c2cc(NC(=O)Nc3c(C)noc3C)ccc2OC[C@@H](C)N(CC2CC2)C[C@@H]1C | . | -7.6 | . | 9.5 | .
CCCC(=O)Nc1ccc2c(c1)C(=O)N(C)[C@H]1CC[C@@H](CC(=O)NCc3ccccc3Cl)O[C@H]1CO2 | . | 12.5 | . | -4.2 | .
Oc1nc(Nc2ccccc2)sc1/C=C1\C=Nc2ccccc21 | 1.2 | 61.5* | 23.1 | -9.1 | 88.2*
C[C@H](CO)N1C[C@H](C)[C@@H](CN(C)C)Oc2cc(C#Cc3cccnc3)ccc2S1(=O)=O | . | -0.1 | . | 16.0 | .
COc1ccc(NC(=O)Nc2ccc3c(c2)C(=O)N([C@@H](C)CO)C[C@@H](C)[C@@H](CN(C)C(=O)Cc2ccccc2)OCCCC[C@@H](C)O3)cc1 | . | 1.3 | . | . | .
SMILES | Rtt109 Vps75 | esBAF inh | Wnt act | Statin myotox sup | MITF act
COCC#Cc1cnc2c(c1)C(=O)N([C@@H](C)CO)C[C@@H](C)[C@@H](CN(C)C(=O)Nc1cc(F)ccc1F)O2 | . | -3.0 | . | 3.5 | .
CC=Cc1ccc2n(c1=O)C[C@H]1[C@H](CO)[C@@H](C(=O)N3CCCCC3)[C@@H]2N1C(=O)C1CCC1 (mixture of isomers) | . | -1.7 | . | -9.9 | .
Cc1c(Cl)cccc1NC(=S)NC(=O)c1ccccc1 | . | 59.7* | 0.1 | -14.1 | .
CO[C@H]1CN(C)C(=O)c2cc(NC(C)=O)ccc2OC[C@H](C)N(C(=O)c2cnccn2)C[C@@H]1C | . | -5.4 | . | 0.9 | .
COc1ccc2c(c1)c(C(=O)OCCN(C)C)c(C)n2C | 6.7 | -2.5 | . | 104.6* | 16.0
N/C(=N\OC(=O)CC1CCCCC1)c1ccc(Br)cc1 | -0.7 | . | -1.2 | . | 26.6
CCC(=O)Nc1ccc2c(c1)OC[C@H](C)N(C(=O)c1cnccn1)C[C@@H](C)[C@H](OC)CN(C)C2=O | . | 3.1 | . | -4.1 | .
COc1cc(NC(=O)c2ccccc2Cl)ccc1NC(=O)c1ccco1 | 10.7 | 51.4* | 17.0 | . | 92.5*
Cc1noc(C)c1NC(=O)Nc1ccc2c(c1)CC(=O)N([C@H](C)CO)C[C@@H](C)[C@@H](CN(C)C(=O)Nc1ccccc1)O2 | . | -1.1 | . | -9.2 | .
O=C(COC(=O)c1ccccc1-n1cnnn1)c1ccccc1 | -7.5 | 11.2 | -0.8 | -8.1 | 6.5
FC(F)(F)c1nnc2c(Sc3ccccn3)nc3ccccc3n12 | 4.2 | 62.6* | 27.8 | 6.4 | -43.6
CN(CC(=O)NCc1ccco1)CC(=O)Nc1cc(S(C)(=O)=O)ccc1Cl | 2.6 | . | -1.4 | 6.3 | 11.6
COc1cc(CNc2ncnc3c2ncn3[C@H]2CN(Cc3ccc(-c4ccccc4)cc3)C[C@@H](CO)O2)cc(OC)c1OC | . | -5.0 | . | 27.9 | .
O=C(/C(=C/c1ccc(Cl)cc1)c1nc2ccccc2[nH]1)c1ccccc1 | -18.5 | -69.3 | 84.0* | -17.7 | -86.1
C[C@@H]1CCCCO[C@H](CN(C)S(C)(=O)=O)[C@@H](C)CN([C@H](C)CO)C(=O)c2cc(NC(=O)Nc3cccc4ccccc34)ccc2O1 | . | -3.2 | . | . | .
COC(=O)C(Cc1ccc(O)cc1)N1Cc2ccccc2C1=O (stereo not given) | 19.1 | ? | 23.5 | 9.9 | 91.4*
CCCCOc1ccc(C2C(C(=O)c3ccc(C)o3)=C(O)C(=O)N2Cc2ccco2)cc1 (stereo not given) | 55.5* | 2.2 | -1.5 | -7.3 | 1.6
O=C(C[C@H]1C=C[C@H](NC(=O)c2ccc(F)cc2)[C@@H](CO)O1)NCCc1ccncc1 | . | -0.3 | . | -1.9 | .
CC1(C)CC(NC(=O)c2ccccn2)CC(C)(C)N1O | -3.1 | -3.1 | 56.4* | -3.1 | 0.8
S=c1[nH]nc(-c2ccncc2)n1/N=C/c1cn(-c2ccccc2)nc1-c1ccc(Cl)cc1 | . | . | 47.8* | . | .
c1ccc2c(c1)oc1c(Nc3ccc4c(c3)OCO4)ncnc12 | -10.3 | 43.7* | 33.5* | . | 41.8
NC(=S)Nc1nc2ccccc2s1 | -2.9 | . | -4.7 | . | -1.3
O=C(c1cc(COc2cccc(C(F)(F)F)c2)on1)N1CCCC1 | . | 69.7* | -0.5 | -3.0 | .
COc1cc(OC)cc(C(=O)Nc2nc(-c3ccccc3)c(-c3ccccc3)o2)c1 | . | . | -10.2 | . | -13.0
CCOC(=O)CN1C(=O)C(CC)Oc2ccccc21 (stereo not given) | 4.1 | -3.3 | -4.3 | 16.6 | -9.7
